Screens (PubChem BioAssay)
An excerpt weighted towards active compounds, which were near 0.47% of everything screened.
UDG counter – blocks uracil-DNA glycosylase in AID counter-screen | FRET deamination/UDG coupled assay, UDG read, 4 h | Potency, µM (titrated, usually from 115 µM), actives largely listed as inhibitors | actives 0.14% (n = 91,000) | AID 1347430; also: nearly all actives have a fitted effect of over 65% in size
AID inhibitor – activation induced cytidine deaminase inhibition; AID 1347428; AID deamination FRET fluorescence, UDG-coupled, 4 h; actives 0.32% (n = 91,000); Potency, µM (top dose mostly 115 µM), usual class: inhibitors; also: nearly all actives have a fitted effect of over 25% in size
Target sequence (Q9GZX7 whole entry, looked up): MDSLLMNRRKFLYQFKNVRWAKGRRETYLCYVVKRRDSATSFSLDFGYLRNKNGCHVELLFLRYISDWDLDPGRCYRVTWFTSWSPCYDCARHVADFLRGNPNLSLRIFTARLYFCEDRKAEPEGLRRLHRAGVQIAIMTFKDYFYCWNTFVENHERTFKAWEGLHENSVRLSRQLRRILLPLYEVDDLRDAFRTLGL
A number is an active result; 0 = inactive; ? = inconclusive. Calls follow the shape of the dose curve; as a rule, active = well fitted curve in the direction sought with a large enough effect; inconclusive = small, poorly fitted or top-dose-only effect, or another doubt; inactive = no such curve, though single readings can be large; an effect the other way counts as inactive or inconclusive.

SMILES | UDG counter | AID inhibitor
COc1ccc2nc(Nc3nc(-c4ccccc4)cc(=O)[nH]3)nc(C)c2c1 | 0 | 0
O=C(Cc1ccc2c(c1)CCC2)Nc1nc2ccc(F)cc2s1 | 0 | 0
Cc1ccc(NC(=O)c2cccc(NC(=O)NC(C)C)c2)cc1Cl | 0 | 0
CCOc1ccc(C(=O)NC(C(=O)NOC)C(C)C)cc1 (stereo not given) | 0 | 0
Cc1ccc(OCC(=O)N(Cc2nc(-c3ccccc3)no2)C(C)C)cc1C | 0 | 0
COc1ccc(-c2noc(CSc3nnc(-c4ccncc4)n3-c3ccc(OC)cc3)n2)cc1 | 79µM | ?
CCOc1ccc(NC(=O)CN(c2ccccc2OCC)S(=O)(=O)c2ccccc2)cc1 | 0 | ?
O=C(c1ccc2c(Cl)c3c(nc2c1)CCCC3)N1CCN(c2cccc(Cl)c2)CC1 | 0 | 14µM
Cc1ccc(S(=O)(=O)Nc2ccc(N(C)C)c(C(=O)O)c2)cc1 | 0 | 0
COCCSc1nnc(-c2ccc(Cl)cc2)n1-c1ccc(OC)cc1 | 0 | 0
Cc1cccc(N2CCN(c3ncnc4onc(-c5ccc(F)cc5)c34)CC2C)c1 (stereo not given) | 79µM | ?
Cc1ccc2nc(Cl)c3cc(C(=O)NCCCN(C)Cc4ccccc4)sc3c2c1 | 79µM | ?
CC(C)(C)c1ccc(S(=O)(=O)N2CCC(c3ccncc3)CC2)cc1 | 0 | ?
Cc1ccc(Cl)cc1N1CCN(CCCNC(=O)c2ccc3nc(N4CCCCC4)sc3c2)CC1 | 0 | ?
COc1ccc(CNCCC(c2ccc(C)cc2)c2ccco2)cc1 (stereo not given) | 0 | 0
Cn1c(=O)c2c(-c3ccc(Br)cc3)n(CCc3ccccc3)cc2n(C)c1=O | 0 | 40µM
Cn1nc(-c2ccc(N3CCOCC3)c(NC(=O)COc3ccccc3)c2)c2ccccc2c1=O | 89µM | ?
COc1cccc(-c2cc(=O)[nH]c(Nc3nc(C)c4ccccc4n3)n2)c1 | 0 | 22µM
COc1cc(C2CC(=O)Nc3nc(N4CCCCC4)sc32)ccc1OCC(N)=O (stereo not given) | 0 | 22µM
Cc1ccc(CNC(=O)c2ccc(-c3nc(CS(=O)c4ccccc4)c(C)o3)cc2)cc1 (stereo not given) | 0 | 0
S=C(N/N=C/C(c1ccccc1)c1ccccc1)Nc1ccccc1Cl | 0 | 0
CCOc1cc(CNc2ccc(O)cc2)ccc1OCc1ccc(Cl)cc1 | 0 | ?
CC(C)(C)NC(=O)c1ccc(NC(=O)c2cc(=O)[nH]c3ccccc23)cc1 | 0 | 0
COc1ccc(C2CC(=O)Nc3nc(N)sc32)cc1OC1CCCC1 (stereo not given) | 0 | ?
CN(CCCNC(=O)c1cc2c(Cl)nc3ccccc3c2s1)Cc1ccccc1 | 0 | 22µM
SMILES | UDG counter | AID inhibitor
O=C(CSc1nnc(-c2ccccc2)o1)N1CCCc2ccccc21 | 0 | ?
NC(=O)COc1ccc(C2CC(=O)Nc3nc(N4CCCCC4)sc32)cc1 (stereo not given) | 0 | 22µM
O=C(c1ccc2c(Cl)c3c(nc2c1)CCCC3)N1CCN(c2ccc(Cl)cc2)CC1 | 0 | 0
O=C(Cc1ccc2c(c1)CCCC2)NC1CCCCC1 | 0 | 0
O=C(Nc1ccc(Cl)cc1F)c1ccc(-c2ccccc2)cc1 | 0 | 0
COC(=O)C(/C(C)=N/C(NC(C)=O)(C(F)(F)F)C(F)(F)F)C(NC(C)=O)(C(F)(F)F)C(F)(F)F (stereo not given) | 0 | 0
COc1cccc(NC(=O)CCN2CCN(c3ccccc3)CC2)c1 | 0 | 0
CC(=O)N1CCN(C(=O)c2cc3ccc(F)cc3nc2C)CC1 | 0 | 0
CCOc1ccc(Nc2nnc(-n3nc(C)cc3C)c3ccccc23)cc1 | 79µM | 0
CCNC(=O)C(=O)NCc1ccco1 | 0 | 0
CC(=O)c1ccc(-c2ccc(C(=O)OC(C)C#N)o2)cc1 (stereo not given) | 0 | 0
Cc1ccc(C(=O)Nc2cc(-c3nc4ccccc4s3)ccc2C)c(C)c1 | 0 | 0
CC(=O)c1ccc(OCc2ccccc2Cl)cc1 | 0 | 0
Cc1cc(Nc2cccc(C(F)(F)F)c2)nc2ccc(NC(=O)Cc3ccc(Cl)cc3)cc12 | 0 | 35µM
CCOc1cccc2c(C)nc(Nc3nc(C)c(CC)c(=O)[nH]3)nc12 | 0 | 50µM
COc1cccc(N2CCN(C(=O)c3ccc4c(Cl)c5c(nc4c3)CCCC5)CC2)c1 | 0 | 20µM
CC(=O)N1N=C(c2c(-c3ccccc3)c3cc(Cl)ccc3n(C)c2=O)CC1c1cccs1 (stereo not given) | 0 | 45µM
Cc1cccc(N(C)S(=O)(=O)c2cc(-c3cnc(C4CC4)o3)ccc2C)c1 | 79µM | ?
NNc1nncc2ccccc12 | 35µM | 45µM
Fc1ccc(CNc2nc(-c3ccccc3)cc(C(F)(F)F)n2)cc1 | 0 | 45µM
COc1cc(OC)c(NC(c2nnc(-c3ccccc3)o2)c2ccc(F)cc2Cl)cc1Cl (stereo not given) | 0 | 0
CC1CCN(c2nc3c(c(=O)[nH]c(=O)n3C)n2CC(=O)O)CC1 | 0 | 0
Cc1ccc(Cc2c(C)nc3c(-c4ccccc4)c(C)[nH]n3c2=O)cc1 | 0 | 0
COc1cccc(C2CC(=O)Nc3nc(N)sc32)c1OCC(C)C (stereo not given) | 0 | 40µM
Oc1ccc(NCc2ccccc2OCc2ccc(Cl)cc2)cc1 | 0 | 32µM
SMILES | UDG counter | AID inhibitor
Cc1cccc(N2CCN(c3ncnc4onc(C)c34)CC2C)c1 (stereo not given) | 0 | 0
Cc1ccc(N/N=C/c2ccc(Cl)c(Cl)c2)cc1 | 0 | 0
COc1ccc(CNC(=O)c2ccc(-c3nc(CS(=O)c4ccc(C)cc4)c(C)o3)cc2)cc1 (stereo not given) | 89µM | ?
CC(C)n1nc(C(=O)Nc2cc(C(F)(F)F)ccc2N2CCOCC2)c2ccccc2c1=O | 0 | 0
CCc1ccc(Nc2nnc(-n3nc(C)cc3C)c3ccccc23)cc1 | 0 | 0
C=CCN(CCC(=O)NC(N)=O)Cc1ccccc1 | 0 | 0
Cc1cccc(C)c1NC(=O)c1cc(S(=O)(=O)N2CCCc3ccccc32)ccc1F | 89µM | 0
COc1ccc(Nc2nc3ccccc3nc2NS(=O)(=O)c2ccc(NC(C)=O)cc2)cc1OC | 0 | 0
Cc1cccc(NC(=O)CCN2CCN(Cc3cccc4ccccc34)CC2)c1 | 79µM | ?
COc1ccc(NC(=O)Nc2cn(CC(C)C)c(=O)c3ccccc23)c(OC)c1 | 0 | 0
Cc1ccc(NC(=O)c2cc(S(=O)(=O)N3CCCc4ccccc43)ccc2F)cc1F | ? | 0
COc1ccc(CC(=O)Nc2ccc3nc(Nc4cccc(Cl)c4)cc(C)c3c2)cc1 | 0 | 0
O=C(O)CCOc1ccccc1-c1ccccc1 | 0 | 0
CCOC(=O)N1CCc2c(sc3c2c(=O)n(-c2ccc(CC)cc2)c(=O)n3Cc2cccc(Cl)c2)C1 | 0 | 0
Fc1ccc(OCc2noc(-c3ccco3)n2)c(Br)c1 | 0 | 0
CC(C)(C)c1ccc(-c2nc(SCCCOc3ccccc3)n3[nH]c(=O)cc3n2)cc1 | 0 | 79µM
Nc1nc2c(s1)C(c1cccc(OCc3cccc(F)c3)c1)CC(=O)N2 (stereo not given) | 0 | ?
O=C1COc2ccc(C(=O)COC(=O)c3cc(Cl)ccc3Cl)cc2N1 | 0 | 0
Cc1ccc(C(=O)Nc2cc(-c3nc4ccccc4s3)ccc2C)cc1 | 0 | 0
Clc1ccccc1-c1nnc(SCc2nc(-c3ccccc3)no2)n1-c1ccccc1 | 79µM | ?
Cc1ccc(SCc2nc3scc(C)n3c2Br)cc1 | 0 | 0
